Screening data from PubChem.
HepG2 viability: HepG2 cytotoxicity, counter-screen for TGF-b inhibitors; HepG2 CAGA-GFP viability, ATP luminescence, 18 h; 410,000 tested, 0.76% active; Potency, µM (top dose mostly 46.1 µM), for inactives: at the highest dose activity change, negative = cytotoxicity, most hits filed as cytotoxic
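CellTiter-Glo luminescence gave cytotoxicity after 18 hours at 37 degrees C. The cells were HepG2 CAGA-GFP in 1% FBS DMEM, stimulated with 500 pg/mL TGF-beta after compound addition. %Activity was normalised to no-cell wells (complete cell-killing) and DMSO (no toxicity), and curves were fitted and classified.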
TGFb inhibitor: inhibitors of TGF-b signaling; HepG2 CAGA-GFP TGF-b/SMAD3 reporter, GFP fluorescence, 18 h; TGF-beta stimulated, 500 pg/mL final; 410,000 tested, 1.2% active; Potency, µM (series often up to 46.1 µM), for the others: top-dose activity, negative = inhibition, usual class: inhibitors; also: % is scaled to controls: 0 for no effect and ±100 for the full control effect; nearly all actives have a fitted effect of over 65% in size
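Cell-based qHTS in HEPG2 carrying a CAGA-GFP Smad reporter; compounds added before 500 pg/mL final TGF-beta, 18 h incubation at 37 degrees C, GFP fluorescence quantified per cell by imaging cytometry.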
ATXN2 expr inh: reduces ATXN2 reporter expression in HEK-293 cells. HEK-293 ATXN2-luciferase reporter, luminescence, 24 h. Potency, µM (titrated, usually from 57 µM), for the others: at the highest dose activity change, negative = inhibition, usual class: inhibitors. 360,000 tested, 0.72% active; also: % is scaled to controls: 0 for no effect and ±100 for the full control effect; nearly all actives have a fitted effect of over 55% in size
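qHTS (up to 57 uM final) was run with 24 h compound exposure of reporter cells at 37 °C. Each well was multiplexed: SteadyGlo luminescence measured ATXN2-luciferase expression after a fluorogenic Gly-Phe-AFC viability readout (25 uM final).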
Anesthetic bind: candidate novel general anesthetic via apoferritin binding; P02791; apoferritin/1-aminoanthracene competitive binding, fluorescence; Potency, µM (titrated, usually from 77.5 µM), for inactives: at the highest dose activity change, negative = displacement, hits mostly inhibitors; 350,000 tested, 0.074% active; AID 485281; also: % is scaled to controls: 0 for no effect and ±100 for the full control effect; nearly all actives have a fitted effect of over 20% in size
Target sequence (P02791 2-175 limits assumed): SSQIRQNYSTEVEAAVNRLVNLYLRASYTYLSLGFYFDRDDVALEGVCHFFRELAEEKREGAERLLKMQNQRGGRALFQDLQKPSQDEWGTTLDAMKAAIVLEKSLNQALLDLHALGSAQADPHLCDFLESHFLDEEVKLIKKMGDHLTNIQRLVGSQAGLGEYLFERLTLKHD
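Steps: apoferritin (10 uM) was premixed with half-saturated 1-AMA in PBS, compounds were pin-transferred, plates stood 10 min at room temperature, fluorescence was read at 380/535 nm, and curves were fitted with a Hill equation.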
S2 tox: viability counter-screen for ATXN expression inhibitors; S2 cells (HEK-293 line with an ATXN2-luciferase reporter) viability, CellTiter-Fluor protease fluorescence, 24 h; Potency, µM (highest dose often 56.7 µM), hits mostly cytotoxic; 400,000 tested, 0.49% active; AID 651635; also: nearly all actives have a fitted effect of over 40% in size
An asterisk follows results filed as active; i = inactive; ? = inconclusive; · = no result shown; ! = not confirmed by another sample; [ ] = remark or other dose. Shown are actives, neighbours in structure and some others; about 2.4% of the full set was active somewhere. Calls follow the shape of the dose curve; as a rule, active = well fitted curve in the direction sought with a large enough effect; inconclusive = small, poorly fitted or top-dose-only effect, or another doubt; inactive = no such curve, though single readings can be large; an effect the other way counts as inactive or inconclusive. Potency is read from the fitted curve at half-maximal effect.

SMILES	HepG2 viability	TGFb inhibitor	ATXN2 expr inh	Anesthetic bind	S2 tox
COc1cc(OC)c2ccc(=O)oc2c1C(CCN1CCCC1)c1ccc2c(c1)OCO2 (stereo not given)	-14.0%	-7.2%	4.9%	-8.8%	14.1µM*
CCOC(=O)C(C(=O)OCC)c1cc(Br)c2noc3c2c1C(=O)c1ccccc1-3	-52.8%	6.31µM*	11.2µM*	-13.8%	20µM*
CCCCCCCCCCN(CCCCCCCCCC)c1ccccc1	-26.1%	-5.3%	·	·	·
CCOC(=O)/C=C1\CN(Cc2cc(OC)c(OC)c(OC)c2)S(=O)(=O)c2ccc(C(F)(F)F)cc21	-15.2%	8.91µM*	?	?	?
Cc1ccc(S(=O)(=O)/N=C2\C=C(Nc3cccc(C(=O)O)c3)C(=O)c3ccccc32)c(C)c1	15.8µM*	12.6µM*	31.6µM*	-11.1%	·
CCCCCc1cc(=O)oc2c(C(CCN3CCCCC3)c3ccc4c(c3)OCO4)c(OC)cc(OC)c12 (stereo not given)	-93.1%	17.8µM*	31.6µM*	-13.5%	17.8µM*
O=C(c1ccccc1-n1cccn1)N1CCOc2c(cc(-c3ncc(C(F)(F)F)cc3Cl)cc2OCC2CCCO2)C1 (stereo not given)	·	·	·	·	i
Cc1ccc(-n2cc(CNCCc3cscn3)c(-c3ccc(F)cc3)n2)cc1	-63.2%	?	?	?	?
CC(=O)Nc1ccc(SCC(CC(C)C)N2CCN(CCc3ccccc3)CCC2=O)cc1 (stereo not given)	-6.3%	?	·	-7.5%	·
CCOC(=O)c1c(-c2ccccc2)csc1NC(=O)CSc1nncs1	7.3%	-12.4%	-9.4%	6.5%	i
CCOc1ccc(NC(=O)c2cc3c(n(-c4ccc(OC)cc4)c2=O)CC(C)(C)CC3=O)cc1	-59.0%	?	1.9%	-9.4%	i
CN(C)c1ccc(/C=C/c2ccnc3ccc([N+](=O)[O-])cc23)cc1	-1.0%	-3.0%	·	·	·
CCOC(=O)N1CCN(Cc2cc(Cl)c3cccnc3c2O)CC1	-18.7%	?	3.55µM*	-20.0%	?
O=C(NCCC1CCCCN1S(=O)(=O)c1ccccc1)C(=O)Nc1ccc(F)cc1 (stereo not given)	-9.4%	-0.8%	-15.4%	·	?
O=C(c1cc(COc2cccc(C(F)(F)F)c2)on1)N1CCC(c2ccncc2)CC1	-42.6%	?	14.1µM*	-8.6%	?
Cc1nc(CN2CCN(C(=O)CC3(c4ccccc4Cl)CC(=O)N(C)C3=O)CC2)cs1 (stereo not given)	·	·	·	·	i
Cc1cc(C)c(S(=O)(=O)N2CCN(C(=O)C3COc4ccccc4O3)CC2)c(C)c1 (stereo not given)	-22.8%	-19.8%	-16.0%	·	?
Cc1cccc(CS(=O)(=O)c2ncc(Cl)c(C(=O)Nc3nnc(C(C)C)s3)n2)c1	11.2µM*!	11.2µM*	-35.2%	3.2%	28.2µM*
CN1OC[C@@H]2CN(Cc3cc(Cl)cc(Cl)c3)[C@H](c3cccc(Br)c3)C[C@@H]21	-39.1%	-12.9%	-25.4%	·	?
CCCn1c(SCC(=O)c2ccc3c(c2)NC(=O)CO3)nc2ccccc21	7.8%	2.9%	-7.1%	-11.6%	i
O=C(COC(=O)c1cc([N+](=O)[O-])ccc1N1CCOCC1)Nc1ccc(Cl)cn1	-33.6%	?	7.08µM*	-19.3%	?
COc1ccnc2c1CCCCC2S(=O)c1nc2ccccc2[nH]1 (stereo not given)	·	·	38.5%	·	i
CN(C)CCN(Cc1ccccc1)S(=O)(=O)c1ccc(-c2cc(C(F)(F)F)on2)s1	-107.4%	-31.0%	·	-1.7%	·
Cc1ccc2[nH]c3c(=O)n(CC(=O)N(CCN(C)C)Cc4ccccc4)ncc3c2c1	-72.1%	11.2µM*	0.0%	?	i
Cn1cc(-c2ccc3nnc(C(F)(F)c4ccc5ncccc5c4)n3n2)cn1	·	·	-23.1%	·	·
SMILES	HepG2 viability	TGFb inhibitor	ATXN2 expr inh	Anesthetic bind	S2 tox
CN1CCN(C2=C(Cl)C(=O)N(C3CCCCC3)C2=O)CC1	-78.9%	12.6µM*	-22.4%	1.0%	i
CN1CCN(CC(O)COC(c2ccc(Cl)cc2)c2ccc(Cl)cc2)CC1 (stereo not given)	10µM*	?	·	-2.1%	i
C=CCNc1nc(NCc2cccc(OC)c2)c2sc(-c3ccccc3)cc2n1	11.2µM*	?	?	·	?
CCCC[C@@H](C=O)NC(=O)[C@H](CC(C)C)NC(=O)OCc1ccccc1	·	·	·	-13.1%	·
O=C1C=C(N2CCOCC2)c2cccc3cccc1c23	-5.5%	5.6%	·	·	?
O=C/C=C/c1c(-c2ccccc2)cc2oc3ccccc3cc1-2	15.8µM*	11.2µM*	?	-2.4%	?
COc1ccc(C(=O)/C=C/C(=O)N(CC(=O)NC2CCCCC2)CC2CCCO2)c(O)c1 (stereo not given)	12.6µM*	?	3.77µM*	-12.4%	3.98µM*
O=C1ON=C(c2ccccc2)/C1=C/c1ccc(OS(=O)(=O)c2ccccc2)cc1	-4.2%	-6.6%	16.6%	-6.3%	i
Cc1ccc(C)c(/C=C/C(=O)c2ccccc(=O)c2O)c1	-70.1%	?	17.8µM*	-18.4%	?
CCOC(=O)c1c(C)oc2nc(C)nc(N3CCN(c4ccc(C(C)=O)cc4)CC3)c12	-20.3%	-2.2%	9.1%	-7.6%	i
O=C(Nc1ccccc1Cl)N1CCN(c2ccc3nnc(-c4ccccc4)n3n2)CC1	-1.4%	-7.6%	?	-16.6%	i
CCCCOC(=O)c1ccc(NC(=O)Cc2coc3ccc(C(C)C)cc23)cc1	-38.7%	11.2µM*	?	-8.6%	?
On1c(-c2ccccc2)nc2ncccc21	-2.3%	5.4%	·	-0.7%	i
CCN(CC)CCCNC(=O)c1oc2c(c1C)-c1nn(Cc3ccc(Cl)cc3)cc1CC2	12.6µM*	-25.0%	·	-14.6%	·
N#C/C(=C\c1ccc([N+](=O)[O-])cc1)c1ccccn1	-28.2%	5.5%	60.8%	-5.3%	i
NC[C@H]1O[C@H](O[C@H]2[C@H](O[C@@H]3O[C@H](CO)[C@@H](O)[C@H]3O)C(O)[C@H](N)C[C@@H]2N)[C@H](N)[C@@H](O)[C@@H]1O (stereo not given in full)	·	·	-0.6%[11.3 µM]	·	i[11.3 µM]
COc1ccc2oc(C(=O)Nc3ccc(S(=O)(=O)N(C)C4CCN(C)CC4)cc3)c(C)c2c1	12.6µM*	?	?	-23.9%	?
O=c1c(Cl)c(Cl)cnn1Cc1ccccc1Cl	-104.1%	?	8.91µM*	?	10µM*
O=c1c(Cl)c(Cl)cnn1Cc1nnc(-c2ccc(Cl)cc2)o1	11.2µM*	12.6µM*	?	?	?
CC1C/C(=C/c2ccccn2)C(=O)/C(=C/c2ccccn2)C1 (stereo not given)	-107.8%	1.26µM*	?	-11.3%	·
CCOC(=O)[C@]12CCCC=C1N(Cc1cccc3ccccc13)C(=O)[C@H](CC(=O)NCc1cccc3ccccc13)C2	·	·	4.6%	·	i
